From PubChem
EPAC1 antagonist: antagonists of human EPAC1 | O95398 | EPAC1 GEF assay, Rap1b-BODIPY-GDP exchange fluorescence | Potency, µM (highest dose often 115 µM), for the others: top-dose activity change, negative = inhibition, actives largely listed as inhibitors | actives 0.14% (n = 360,000);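 further: plate controls were vehicle for no effect and positive control for full effect; nearly all actives have a fitted effect of over 50% in size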
EPAC1 agonist: agonists of human EPAC1. actives 0.073% (n = 360,000). EPAC1 agonist qHTS, biochemical assay; response scale: 100% = response to 6.5 mM cAMP. AID 720707. O95398. Potency, µM (top dose mostly 154 µM), for the others: at the highest dose activation, usual class: activators; further: nearly all actives have a fitted effect of over 60% in size
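Nucleotide exchange by EPAC1 (100 nM) on Rap1B–BODIPY-GDP (250 nM) in the presence of 50 uM GDP is tracked fluorescently at 480/540 nm over 30 min. Signals are normalized to a 6.5 mM cAMP control.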
EPAC2 ag: agonists of human EPAC2 (RAPGEF4) | Q8WZA2 | EPAC2 activation, biochemical qHTS; response scale: 100% = 6.5 mM cAMP response | Potency, µM (series often up to 154 µM), for the others: at the highest dose activation, actives largely listed as activators | actives 0.079% (n = 360,000) | AID 720711; further: nearly all actives have a fitted effect of over 50% in size
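qHTS, titration series. 100 nM EPAC2 / 250 nM Rap1B-BODIPY-GDP / 50 uM GDP; RT; ex 480/em 540 nm, 5-min reads to 30 min. Norm. to 6.5 mM cAMP = activation.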
EPAC2 antag: EPAC2 (human) antagonism; EPAC2 GEF exchange of Rap1B-BODIPY-GDP, fluorescence; AID 720708; actives 0.18% (n = 360,000); Potency, µM (series often up to 114 µM), for the others: at the top dose activity, negative = inhibition, most hits filed as inhibitors; further: on the % scale 0 is the no-effect control and ±100 the full control effect; nearly all actives have a fitted effect of over 45% in size
Numbers without * were called inactive; ? = inconclusive. The list is not random: actives were taken first. Their share in the collection is about 0.39%. The call rests on the fitted dose curve; in most records, active means well fitted curve in the direction sought with a large enough effect; inconclusive means small, poorly fitted or top-dose-only effect, or another doubt; inactive means no such curve, though single readings can be large; an effect the other way counts as inactive or inconclusive. Potency means the concentration at half of the fitted maximal effect.

SMILES	EPAC1 antagonist	EPAC1 agonist	EPAC2 ag	EPAC2 antag
COc1ccccc1NC(=O)c1sc2nc(Cc3ccccc3)cc(C(F)(F)F)c2c1N	-9%	2%	-6%	79µM*
CCc1nc2ccc(C(=O)Nc3cccc(OC)c3)cn2c1N(C)Cc1ccc(OC)cc1	-15%	6%	17%	11%
O=C(C[C@@H]1C[C@H]2c3cc(NC(=O)c4cccnc4)ccc3O[C@H]2[C@H](CO)O1)NCc1ccc(Oc2ccccc2)cc1	-13%	-24%	7%	-11%
COc1ccc(Cc2c(-c3ccccc3)nc3ccc(Br)cn23)c(C)c1	-22%	-8%	0%	-2%
CN1/C(=C\C=C(/C#N)C(=O)Nc2ccc(Cl)cc2)C(C)(C)c2ccccc21	60%	?	50µM*	57%
Cc1ccc(S(=O)(=O)N2[C@@H](c3cccc(Cl)c3)C(C(=O)O)=CC[C@H]2c2ccc(C(C)C)cc2)cc1	56µM*	-16%	-9%	-28%
COC(=O)c1cc(Br)c(=O)n(CCc2ccc(F)cc2)c1	3%	17%	0%	28µM*
COc1ccc(C(=O)Nc2ccccc2-c2nnn(CC(N)=O)n2)cc1	89µM*	-10%	-3%	-4%
CCN1CCc2c(sc(NC(=O)c3ccc(S(=O)(=O)N4CCCCCC4)cc3)c2C(=O)NC)C1	-26%	112µM*	-125%	161%
Oc1ccc(NCc2ccccc2OCc2ccccc2F)cc1	79µM*	16%	26%	-8%
COc1cc(NC(=O)c2cnc(N)s2)cc(C(=O)Nc2cccc(C(F)(F)F)c2)c1	40µM*	6%	9%	-19%
COC(=O)c1ccccc1C(=O)c1cccc2ccccc12	-17%	7%	14%	45µM*
CCCC(=O)OC1CC(C)N(C(=O)c2ccccc2)c2ccc(C)cc21 (centres undefined)	2%	8%	12%	25µM*
Cc1ccnc(NS(=O)(=O)c2ccc(NC(=O)Cc3c(F)cccc3Cl)cc2)n1	0%	-3%	7%	?
Cc1ccc(Nc2c(-c3ccccn3)nc3cccc(C)n23)cc1	-1%	-9%	-1%	32µM*
CC1CCc2[nH]c3ccc(C(=O)N4CCCC(C(F)(F)F)C4)cc3c2C1 (centres undefined)	?	112µM*	-14%	-29%
CCCCCCc1cc2cc(C(=O)OCC)c(=O)oc2cc1O	1%	-1%	-5%	-12%
CCN1CCc2c(sc(NC(=O)Nc3ccc(Cl)c(Cl)c3)c2C(N)=O)C1	?	100µM*	100µM*	?
Cc1cc(C)c2cc(C#N)c(NCCCNC(=O)c3cccnc3)nc2c1	9%	-4%	-3%	2%
Cc1cc(CSc2ccc(Cl)cc2)ccc1N	-4%	6%	17%	16µM*
Cn1c(NCc2ccccc2F)nc2cc(-c3cccc(C(F)(F)F)c3)sc2c1=O	0%	6%	-10%	-1%
CC1(Cc2ccccc2OC(F)(F)F)C(=O)Nc2c(Cl)ccc(Cl)c21 (centres undefined)	-20%	-21%	-3%	?
CCOc1cc(CNc2ccc(O)cc2)ccc1OCc1ccc(Cl)cc1Cl	?	0%	7%	35µM*
CCNC(=S)Nc1ccc(N2CCCCC2)cc1	7%	7%	4%	4%
C1=C(c2ccc(-c3ccccc3)cc2)Nc2ncnn2C1c1ccco1 (centres undefined)	11%	89µM*	100µM*	116%
SMILES	EPAC1 antagonist	EPAC1 agonist	EPAC2 ag	EPAC2 antag
O=C(N/N=C/c1ccc(OC(=O)c2ccccc2Cl)cc1)c1cc(O)cc(O)c1	71µM*	-4%	24%	-19%
O=C(CSc1nc2ccsc2c(=O)n1CC1CCC(C(=O)O)CC1)c1ccc(Cl)cc1 (centres undefined)	56µM*	?	19%	-14%
NC(=O)c1c(NC(=O)c2ccccc2F)sc2c1CCC2	15%	-1%	-14%	-12%
CCN1CCc2c(sc(NC(=O)Cc3ccccc3)c2C(N)=O)C1	3%	-11%	9%	5%
O=C(O)c1cc(Cl)ccc1-c1ccc(/C=C/c2cc(C(F)(F)F)[nH]c(=O)n2)o1	473%	89µM*	100µM*	273%
CC1(C(=O)NCCC(F)(F)F)Cc2c(-c3ccccc3)ccnc2O1 (centres undefined)	-2%	-18%	7%	-13%
O=C(Cc1c(Cl)cccc1Cl)Nc1ccc(S(=O)(=O)Nc2ncccn2)cc1	8%	10%	4%	10µM*
COc1cc(-c2c(CCO)sc3ccccc23)cc(OC)c1OC	-4%	0%	7%	47µM*
CN1C(=O)[C@H]2[C@@H](c3ccc(C(F)(F)F)cc3)N[C@]3(CCCN(Cc4ccc(C(F)(F)F)cc4)C3=O)[C@H]2C1=O	-15%	-23%	6%	-3%
OC[C@@H]1CN(Cc2cccc3ccccc23)C[C@H](n2cnc3c(NCc4ccco4)ncnc32)O1	-7%	11%	10%	?
CSc1nc(NCCN(C)C)c2sc3nc(-c4ccco4)c4c(c3c2n1)CCC4	-8%	-8%	17%	11%
CCCCCCCCN1C(=O)[C@H](CC(=O)N2CCCC2)C[C@@]2(C(=O)OC)CC(C)(C)CC=C12	-16%	-22%	-14%	?
COc1ccc(NC(=O)c2sc3nc(Cc4ccccc4)cc(C(F)(F)F)c3c2N)cc1OC	?	7%	1%	-15%
C[C@@H]1CN([C@@H](C)CO)C(=O)c2cc(NS(=O)(=O)c3ccc(F)cc3)ccc2O[C@@H](C)CCCCO[C@H]1CN(C)C(=O)NC1CCCCC1	-5%	-5%	-7%	3%
OCCNc1ncnc2c1ncn2[C@H]1CN(Cc2ccncc2)C[C@@H](CO)O1	14%	3%	4%	1%
CCOc1cc(/C=C2\SC(=Nc3ccc(CC)cc3)NC2=O)ccc1OCC(=O)O	35µM*	?	2%	3%
Cc1nc(S/C(=C/c2ccc(-c3cc(Cl)ccc3C)o2)C(=O)O)n[nH]1	2%	3%	-13%	?
CCOc1ccccc1CNc1ccc(O)cc1	4.5µM*	2%	3%	-16%
COc1ccc(-n2cnc3scc(-c4ccc(OC)c(OC)c4)c3c2=O)cc1	-23%	2%	10%	?
COc1cc(-c2cc(NC=O)c3ncc(-c4ccc(C(C)=O)cc4)n3c2)ccc1O	-8%	-18%	7%	-11%
CCN1CCN(Cc2c(O)ccc3c2O/C(=C\C=C\c2ccccc2OC)C3=O)CC1	46%	56µM*	?	89%
O=C(CSc1ncnc2[nH]ncc12)Nc1cccc(Oc2ccccc2)c1	?	89µM*	32µM*	3%
O=C(Nc1ccccn1)C(c1ccccc1)c1ccccc1	-9%	-3%	2%	-18%
O=C1NC(=O)C2(N1)C(=O)c1cccc3cccc2c13 (centres undefined)	40%	112µM*	?	59%
O=C(NCC(c1ccco1)N1CCN(c2ccccc2)CC1)C1CCCCC1 (centres undefined)	12%	0%	-1%	-6%
